High-throughput results deposited in PubChem BioAssay by The Scripps Research Institute Molecular Screening Center.
Sampled rows, rich in hits. Any-hit rate of the full collection: about 1.6%.
MOR-DOR ag-1: agonists of OPRM1-OPRD1 heterodimerization, primary screen, cell-based, luminescence. Mu-type opioid receptor (Homo sapiens) + Delta-type opioid receptor (Homo sapiens), …. cells. activation, % at 9.3 µM. actives 0.3% (n = 340,000); in the data active = activation above about 18%
HTR5A ag ctr: HTR5A agonists in luminescence cell assay, primary screen, counter-screen for OPRM1-OPRD1 heterodimer agonist project, full-deck HTS | 5-hydroxytryptamine receptor 5A (Homo sapiens), P47898 | cell-based | activation, % at 9.3 µM | actives 0.61% (n = 340,000); in the data active = activation mostly above about 9.5%, no sharp cut-off; inactive = mostly below about 7.6%
Target sequence (P47898 whole entry, looked up): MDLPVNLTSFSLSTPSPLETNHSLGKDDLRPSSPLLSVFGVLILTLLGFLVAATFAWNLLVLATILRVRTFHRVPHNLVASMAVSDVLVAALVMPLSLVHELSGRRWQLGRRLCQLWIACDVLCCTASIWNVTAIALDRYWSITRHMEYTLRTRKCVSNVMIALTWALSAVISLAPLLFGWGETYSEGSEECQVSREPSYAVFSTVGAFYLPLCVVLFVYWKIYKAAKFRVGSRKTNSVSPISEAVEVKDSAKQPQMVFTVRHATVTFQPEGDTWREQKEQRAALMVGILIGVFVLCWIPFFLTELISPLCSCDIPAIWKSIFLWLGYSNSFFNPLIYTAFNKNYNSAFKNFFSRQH
MOR-DOR inv ag-1: inverse agonists of MOR-DOR heterodimerization, primary screen, cell-based, luminescence; Mu-type opioid receptor (Homo sapiens) + Delta-type opioid receptor (Homo sapiens), …; cell-based MOR-DOR heterodimer luminescence, inverse agonism; inhibition, % at 9.3 µM; actives 0.21% (n = 340,000); in the data active = inhibition above about 22%, passing the limit was not always enough
HTR5A inv ag: HTR5A inverse agonists in luminescence cell assay, primary screen, counter-screen for OPRM1-OPRD1 heterodimer inverse agonist project, full-deck HTS. inhibition, % at 9.3 µM. HTR5A cell line, inverse agonism. actives 0.083% (n = 340,000); in the data active = inhibition mostly above about 23%, no sharp cut-off; inactive = mostly below about 18%
HTR2A ag: mouse Htr2a agonists via beta-arrestin recruitment, primary screen, cell-based, luminescence; 5-hydroxytryptamine receptor 2A (Mus musculus), P35363; CHO-K1 mHTR2A beta-arrestin complementation; percent of 30 µM serotonin response; activation, % at 7.6 µM; actives 0.66% (n = 360,000); AID 624169, 2012;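 active = activation above a run cutoff, the mean activation of all tested compounds plus 3 SD, cut at about 14% in these data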
OPRM1-D1 inv cf: inverse agonists of MOR-DOR heterodimerization, confirmation, cell-based, luminescence. shares compounds with MOR-DOR inv ag-1. actives 20% (n = 580). cells expressing OPRM1/OPRD1 heterodimer. inhibition, % at 9.3 µM; in the data active = inhibition above about 32%
HTR5A inv ctr2: HTR5A inverse agonists, counter-screen for OPRM1-OPRD1 inverse agonist project, cell-based, luminescence; shares compounds with MOR-DOR inv ag-1; AID 504914, 2011; HTR5A-expressing cells, inverse agonism; 580 tested, under 10 active; inhibition, % at 9.3 µM
MOR-DOR inv ag-2: inverse agonists of MOR-DOR heterodimerization, counter-screen for HTR5A inverse agonist project, cell-based, luminescence. AID 504912, 2011. U2OS counter-screen cells, complementation luminescence. shares compounds with HTR5A inv ag. 190 tested, under 10 active. inhibition, % at 9.3 µM
HTR5A inv confrm: HTR5A inverse agonists, retest of hits, confirmation, cell-based, luminescence | shares compounds with HTR5A inv ag | HTR5A-expressing cells, inverse agonism | inhibition, % at 9.3 µM | 190 tested, under 10 active | AID 504916, 2011
MOR-DOR ag-2: OPRM1-OPRD1 heterodimerization promoters, counter-screen for HTR5A agonist project, cell-based, luminescence; activation, % at 9.3 µM; shares compounds with HTR5A ag ctr; U2OS counter-screen cells, complementation luminescence, 3 h; actives 13% (n = 800); in the data active = activation above about 18%
HTR5A ag conf: HTR5A agonists, retest of hits, confirmation, cell-based, luminescence | shares compounds with HTR5A ag ctr | HTR5A agonist cell assay | activation, % at 9.3 µM | actives 17% (n = 800); in the data active = activation above about 17%
Hits are given with their value; . = inactive; / = not tested or not shown. Unless noted, the rule behind the calls is not given here.

SMILES	MOR-DOR ag-1	HTR5A ag ctr	MOR-DOR inv ag-1	HTR5A inv ag	HTR2A ag	MOR-DOR ag-2	HTR5A ag conf	others
CCC1CCCCN1CC(=O)c1ccc(OC(F)F)cc1 (configuration not stated)	.	.	42	.	.	/	/	OPRM1-D1 inv cf=.;HTR5A inv ctr2=.
COc1cc(CNCCc2c[nH]c3ccccc23)cc(OC)c1OC	/	/	/	/	.	/	/
O=C(CN1CCCCC1)c1ccc(OC(F)F)cc1	.	.	.	.	.	/	/
COc1cc(CNCCc2c[nH]c3ccccc23)cc(OC)c1	.	15	.	.	.	369	.
CC/C(=N\Nc1ccccc1)c1c(O)n(-c2ccc(OC)cc2)c(=O)[nH]c1=O	.	.	.	.	.	/	/
CCOP(=O)(C#CC(C)(C)C)C(O)(c1ccccc1)C(F)(F)F (configuration not stated)	.	.	.	.	.	/	/
C=CCn1c(O)c(C(CC)=NCCc2ccccc2)c(=O)[nH]c1=O	.	.	.	.	.	/	/
CC1CN(O)C2CCc3c(no[n+]3[O-])C12O (configuration not stated)	.	.	31	.	.	/	/	OPRM1-D1 inv cf=.;HTR5A inv ctr2=.
CCCCn1c(NS(=O)(=O)c2ccccc2)c(C(=O)OCC)c2nc3ccccc3nc21	.	.	32	.	.	/	/	OPRM1-D1 inv cf=.;HTR5A inv ctr2=.
C=C(C)[C@@]12OC3(c4ccccc4)O[C@@H]1C1[C@@H]4O[C@]4(CO)[C@@H](O)[C@]4(O)C(=O)C(C)=C[C@H]4[C@@]1(O3)[C@H](C)[C@H]2OC(=O)/C=C/C=C/c1ccccc1 (some centres not stated)	.	33	.	.	.	.	.
COC(=O)C(O)(c1ccc2c(c1)CCCN2)C(F)(F)F (configuration not stated)	.	.	.	.	.	/	/
CN1CCC(c2c[nH]c3ccccc23)C1 (configuration not stated)	.	29	.	.	.	23	.
C=CCn1c(O)c(C(CC)=NCCc2c[nH]c3ccccc23)c(=O)[nH]c1=O	.	31	.	.	.	.	.
COc1ccc(CNC(=O)C(NC(C)=O)C(C)C)cc1OC (configuration not stated)	.	.	.	18	.	/	/	MOR-DOR inv ag-2=.;HTR5A inv confrm=.
ClCCN1CCN(c2ccnc3cc(Cl)ccc23)CC1	.	.	.	.	.	/	/
CCC1C(c2ccccc2)NC(c2ccccc2)CC1(O)c1ccc(F)cc1 (configuration not stated)	.	17	.	.	.	.	.
FC(F)(F)C1=NC(C(F)(F)F)=NP(N2CCOCC2)(N2CCOCC2)=N1	.	.	.	.	.	/	/
COc1ccc2[nH]cc(C(=O)CN(C)C)c2c1	.	.	.	.	.	/	/
CCNC(=S)NCCC1=c2ccccc2=N/C1=C\c1c(O)n(C)c(=O)n(C)c1=O	/	/	/	/	.	/	/
COc1ccc2c(CCN)c[nH]c2c1	.	32	.	.	.	.	.
